Measurements taken from the supplement of paper PMC12350171.
Where a name gives a salt, the structure may show the parent alone. Unmarked numbers belong to inactive results.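 How the source made its calls: active = AUC significantly below DMSO controls by Student t-fit with adjusted P under 0.01; inactive = not significantly reduced.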

Each compound was assayed on Shigella flexneri (assay: growth AUC normalised to DMSO control (fraction of control); higher = less growth inhibition, active = hit call of the paper). Details: 20 µM.
Summary of the method: (§1)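 Pathogens passaged twice anaerobically were inoculated at a starting OD578 of 0.01 into pre-reduced mGAM plates with drug at 20 μM and 1% DMSO, sealed with breathable membranes. Haemophilus parainfluenzae medium was supplemented with hemin and NAD. OD578 was read hourly for 24 h, with three biological replicates. Growth-curve AUC was computed by the trapezoidal rule up to the exponential-to-stationary transition and normalised to DMSO controls on the same plate.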

| SMILES | growth AUC normalised to DMSO control |
| --- | --- |
| CN1CCN(c2c(F)cc3c(=O)c(C(=O)O)cn(CCF)c3c2F)CC1 [Fleroxacin] | 0.0225 (active) |
| CC(C)OC(=O)C(C)(C)Oc1ccc(C(=O)c2ccc(Cl)cc2)cc1 [Fenofibrate] | 0.971 |
| Cc1cn([C@H]2C[C@H](N=[N+]=[N-])[C@@H](CO)O2)c(=O)[nH]c1=O [Zidovudine] | 0.155 (active) |
| CCC1(c2ccccc2)C(=O)NCNC1=O [Primidone] | 0.971 |
| CC(=O)Oc1ccc(C(c2ccc(OC(C)=O)cc2)c2ccccn2)cc1 [Bisacodyl] | 1.01 |
| Cn1c(=O)c2[nH]cnc2n(C)c1=O [Aminophylline] | 1.03 |
| N[C@@H](Cc1ccc(O)c(O)c1)C(=O)O [Levodopa] | 1 |
| Cc1ncc(C[n+]2csc(CCO)c2C)c(N)n1 [Thiamine hydrochloride] | 0.961 |
| CCN1CCN(C(=O)N[C@@H](C(=O)N[C@@H]2C(=O)N3[C@@H]2SC(C)(C)[C@@H]3C(=O)O)c2ccccc2)C(=O)C1=O [Piperacillin sodium salt] | 0.098 (active) |
| NNc1nncc2ccccc12 [Hydralazine hydrochloride] | 1.04 |
| C=C(CC)C(=O)c1ccc(OCC(=O)O)c(Cl)c1Cl [Ethacrynic acid] | 0.998 |
| CC(C)NC[C@H](O)COc1cccc2ccccc12 [(S)-(-)-Propranolol hydrochloride] | 0.997 |
| CC(C)NC[C@@H](O)COc1cccc2ccccc12 [(R) Propranolol hydrochloride] | 1.02 |
| C[C@H]1[C@H](NC(=O)/C(=N\OC(C)(C)C(=O)O)c2csc(N)n2)C(=O)N1S(=O)(=O)O [Aztreonam] | 0.0599 (active) |
| O=C1C(=O)c2ccccc2C(O)=C1C1CCC(c2ccc(Cl)cc2)CC1 (configuration not stated) [Atovaquone] | 0.976 |
| O=C(O)c1cc(/N=N/c2ccc(S(=O)(=O)Nc3ccccn3)cc2)ccc1O [Sulfasalazine] | 1.01 |
| Cn1c(=O)c2nc[nH]c2n(C)c1=O [Theophylline monohydrate] | 1.05 |
| COc1cc([C@@H]2c3cc4c(cc3[C@@H](O[C@@H]3O[C@@H]5CO[C@@H](C)O[C@H]5[C@H](O)[C@H]3O)[C@H]3COC(=O)[C@H]23)OCO4)cc(OC)c1O [Etoposide] | 1.03 |

The compounds below were run on Vibrio cholerae in the same assay as above. Details: 20 µM.
Summary of the method: as §1

| SMILES | growth AUC normalised to DMSO control |
| --- | --- |
| Cc1cc(/C=C/c2ccc3cc(N(C)C)ccc3[n+]2C)c(C)n1-c1ccccc1 [Pyrvinium pamoate] | 0.865 |
| CN1CCN(c2c(F)cc3c(=O)c(C(=O)O)cn(CCF)c3c2F)CC1 [Fleroxacin] | 0.0321 (active) |
| CC(C)OC(=O)C(C)(C)Oc1ccc(C(=O)c2ccc(Cl)cc2)cc1 [Fenofibrate] | 1 |
| Cc1cn([C@H]2C[C@H](N=[N+]=[N-])[C@@H](CO)O2)c(=O)[nH]c1=O [Zidovudine] | 0.956 |
| CCC1(c2ccccc2)C(=O)NCNC1=O [Primidone] | 0.976 |
| CC(=O)Oc1ccc(C(c2ccc(OC(C)=O)cc2)c2ccccn2)cc1 [Bisacodyl] | 0.991 |
| Cn1c(=O)c2[nH]cnc2n(C)c1=O [Aminophylline] | 1.03 |
| N[C@@H](Cc1ccc(O)c(O)c1)C(=O)O [Levodopa] | 0.991 |
| Cc1ncc(C[n+]2csc(CCO)c2C)c(N)n1 [Thiamine hydrochloride] | 0.967 |
| CCN1CCN(C(=O)N[C@@H](C(=O)N[C@@H]2C(=O)N3[C@@H]2SC(C)(C)[C@@H]3C(=O)O)c2ccccc2)C(=O)C1=O [Piperacillin sodium salt] | 0.63 (active) |
| NNc1nncc2ccccc12 [Hydralazine hydrochloride] | 1.06 |
| C=C(CC)C(=O)c1ccc(OCC(=O)O)c(Cl)c1Cl [Ethacrynic acid] | 1.02 |
| CC(C)NC[C@H](O)COc1cccc2ccccc12 [(S)-(-)-Propranolol hydrochloride] | 1.01 |
| CC(C)NC[C@@H](O)COc1cccc2ccccc12 [(R) Propranolol hydrochloride] | 1.02 |
| C[C@H]1[C@H](NC(=O)/C(=N\OC(C)(C)C(=O)O)c2csc(N)n2)C(=O)N1S(=O)(=O)O [Aztreonam] | 0.773 (active) |
| O=C(O)c1cc(/N=N/c2ccc(S(=O)(=O)Nc3ccccn3)cc2)ccc1O [Sulfasalazine] | 1.01 |
| C[C@]12CC[C@@H]3c4ccc(O)cc4CC[C@H]3[C@@H]1C[C@@H](O)[C@@H]2O [Estriol] | 1.02 |
| Cn1c(=O)c2nc[nH]c2n(C)c1=O [Theophylline monohydrate] | 1.07 |
| COc1cc([C@@H]2c3cc4c(cc3[C@@H](O[C@@H]3O[C@@H]5CO[C@@H](C)O[C@H]5[C@H](O)[C@H]3O)[C@H]3COC(=O)[C@H]23)OCO4)cc(OC)c1O [Etoposide] | 1.02 |
